# Experimental data published in paper PMC4336329 (PLoS ONE, 2015).
# Screen size: about 310,000 compounds; about 14,000 (4.5%) showed an effect of 50% or more. The effect is printed as a negative number. The entries come from a sample that favours strong results as a whole.
# Biological target: human ether-à-go-go-related gene (hERG) potassium channel (human, UniProt Q12809)
# Assay: primary screen, population patch clamp on CHO cells stably expressing hERG; higher = less effect of the substance
# 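Further: peak tail current of the secondary pulse compared with the same well before compound.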
# Chain of human ether-à-go-go-related gene (hERG) potassium channel (Q12809 whole entry, looked up): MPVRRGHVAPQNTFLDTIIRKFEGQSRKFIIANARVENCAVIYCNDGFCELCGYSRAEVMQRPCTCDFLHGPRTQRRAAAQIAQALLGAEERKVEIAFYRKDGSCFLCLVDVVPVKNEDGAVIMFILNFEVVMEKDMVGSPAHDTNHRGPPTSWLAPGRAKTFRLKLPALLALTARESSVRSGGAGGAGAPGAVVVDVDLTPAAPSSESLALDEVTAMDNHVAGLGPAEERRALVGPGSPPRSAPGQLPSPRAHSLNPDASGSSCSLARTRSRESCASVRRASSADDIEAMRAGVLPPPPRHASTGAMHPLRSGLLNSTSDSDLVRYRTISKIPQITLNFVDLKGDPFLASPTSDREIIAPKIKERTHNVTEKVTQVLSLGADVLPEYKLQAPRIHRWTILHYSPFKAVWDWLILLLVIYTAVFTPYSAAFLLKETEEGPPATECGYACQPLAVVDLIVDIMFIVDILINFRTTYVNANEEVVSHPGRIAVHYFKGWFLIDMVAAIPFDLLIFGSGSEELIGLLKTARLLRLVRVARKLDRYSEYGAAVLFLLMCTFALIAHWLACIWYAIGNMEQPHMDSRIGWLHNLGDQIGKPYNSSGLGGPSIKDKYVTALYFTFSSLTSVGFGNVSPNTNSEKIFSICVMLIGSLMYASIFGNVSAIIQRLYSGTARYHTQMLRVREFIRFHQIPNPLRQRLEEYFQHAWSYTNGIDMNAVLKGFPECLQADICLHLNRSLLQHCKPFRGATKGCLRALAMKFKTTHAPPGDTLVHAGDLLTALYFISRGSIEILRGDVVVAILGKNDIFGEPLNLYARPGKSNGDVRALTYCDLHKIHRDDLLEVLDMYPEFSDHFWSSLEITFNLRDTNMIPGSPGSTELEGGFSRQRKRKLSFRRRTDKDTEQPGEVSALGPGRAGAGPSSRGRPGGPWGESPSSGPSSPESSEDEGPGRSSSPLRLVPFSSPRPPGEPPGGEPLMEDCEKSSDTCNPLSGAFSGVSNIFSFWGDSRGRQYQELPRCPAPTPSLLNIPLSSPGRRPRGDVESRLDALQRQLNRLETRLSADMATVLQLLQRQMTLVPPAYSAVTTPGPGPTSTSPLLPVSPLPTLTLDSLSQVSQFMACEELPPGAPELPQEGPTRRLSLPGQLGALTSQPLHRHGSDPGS
row,Structure (SMILES),"hERG current change (%, negative = inhibition) at 10uM [%]"
1,O=C(CCCC1=NS(=O)(=O)c2ccccc2N1)N1CCN(c2ccc([N+](=O)[O-])cc2)CC1,-1.34
2,Cc1nc2sc(C(c3ccc(Cl)cc3)N3CCN(C(=O)c4ccco4)CC3)c(O)n2n1 (centres unmarked),-60.1
3,CC1CCN(CC(=O)Nc2ccccc2Sc2ccccc2)CC1,-5.71
4,Cc1ccc(C)c(N2CCN(C(=O)C3CCN(S(=O)(=O)c4cccc5nsnc45)CC3)CC2)c1,-8.49
5,CCOC(=O)Cc1c(C)nc2c(-c3ccccc3)c[nH]n2c1=O,2.48
6,Cc1ccccc1N1CCN(C2CCCN(C(=O)c3ocnc3C)C2)CC1 (centres unmarked),-16.9
7,CC(=O)Nc1n[nH]c(-c2ccc(C)cc2)c1C,4.49
8,CC1Cc2nc(SCC(=O)N3CCN(c4ccccc4)CC3)n(CCc3ccccc3)c(=O)c2S1 (centres unmarked),-47.1
9,CCc1cc2c(cc3c(=O)n(CC(=O)NCCCN4CCCCCC4)nc(CC)n32)s1,-72.7
10,COc1ccc(CNC(=O)CN(C(=O)c2csnn2)c2cccc3c2CCCC3)cc1,-14.9
11,CC(C)CC(C(=O)NC1CCCC1)N(Cc1ccc2c(c1)OCO2)C(=O)c1snc(C(N)=O)c1N (centres unmarked),-20.4
12,c1ccc(Cc2nnc(N3CCCCC3)c3ccccc23)cc1,-26.7
13,Cc1[nH]n(-c2ccccc2)c(=O)c1CCO,13.7
14,Cc1cccc(Nc2ccc(C(=O)N3CCOCC3)cn2)c1,10.7
15,O=C1c2ccccc2C(=O)N1CCCCN(C(=O)c1ccc(Cl)s1)c1ccc(Cl)cc1,8.41
16,Cc1ccccc1C(=O)Nc1ccnn1C1CCN(Cc2cnn(C(C)C)c2)CC1,-72.3
17,O=C1C=C(c2cc3ccccc3s2)C[C@@H](c2ccc(F)cc2)C1,5.01
18,NS(=O)(=O)c1cccc(NC(=O)CC2(CC(=O)O)CCCC2)c1,33.9
19,COCCn1c(SCC(=O)N2CCOCC2)nc2ccccc2c1=O,-22.3
20,CCn1c(=O)c(C(=O)CN2CCN(S(=O)(=O)c3ccccc3)CC2)c(N)n(Cc2ccccc2)c1=O,-14.6
21,COc1ccc(C(=O)/C=C/c2cc(OC)c(O)c(OC)c2)c(F)c1,-52.3
22,Nc1nc(-c2ccco2)cs1,9.88

row,Structure (SMILES),"hERG current change (%, negative = inhibition) at 10uM [%]"
1,O=C(OCCCN1CCCCC1)c1ccc(O)cc1,-54.6
2,C/C(=N\NC(=O)C1CCCC1)c1ccc(Cl)c(Cl)c1,13.7
3,Cc1nc(N2CCC(C(N)=O)CC2)c2c(-c3cccs3)csc2n1,-0.812
4,Cc1oc(-c2ccccc2)nc1CN1C(=O)C(C)N=C(c2ccccc2F)c2cc(Cl)ccc21 (centres unmarked),-5.78
5,Cc1ccc(C(=O)NCc2cccnc2)cc1S(=O)(=O)N1CCCCCC1,-65.7
6,COc1ccc(-c2[nH]ncc2CN2CCC(O)(c3ccc(Cl)cc3)CC2)cc1,-71.8
7,C=CCn1c(CSCc2ccccc2)nnc1SCC(=O)N1CCN(c2ccccc2)CC1,-23.6
8,O=C(NCCN1CCOCC1)/C(=C/c1ccco1)NC(=O)c1ccccc1,-5.48
9,CCOC(=O)c1cc2[nH]c3ccccc3c2[n+](-c2ccc([N+](=O)[O-])cc2)c1C.[Cl-],-77.8
10,Clc1ccc(Cn2ncc3c(NCc4ccccc4)ncnc32)cc1,-1.94
11,Cc1ccc(NC(=O)C2CCCN(c3ncnc4c3nc3n4CCCCC3)C2)nc1 (centres unmarked),-62.5
12,COc1cccc(-c2cnc(OC(C)(C)C)nc2OC(C)(C)C)c1,14.7
13,Cc1ccccc1NC(=O)c1ccc(CN2CCc3ccccc3C2)cc1,-16.4
14,O=C(NCc1ccccn1)c1cc(S(=O)(=O)N2CCCCC2)ccc1Cl,3.78
15,O=C(c1cccc(N2C(=O)C3CC=CCC3C2=O)c1)N1CCCCCC1 (centres unmarked),-3.26
16,COC(=O)CNC(=O)CNC(=O)Nc1ccccc1Cl,9.2
17,C=CCOC(=O)C(C#N)c1nc2ccccc2nc1N1CCN(Cc2ccccc2)CC1 (centres unmarked),-62.1
18,COc1cccc(NC(=O)c2ccc(OC(F)(F)F)cc2)c1,1.07
19,CC(C)n1c(N2CCN(C(=O)Nc3ccc(F)cc3F)CC2)nc2ccccc21,-26.3
20,COc1ccccc1NC(=O)Nc1nc(CC(=O)Nc2cccc(F)c2)cs1,-3.26
21,COc1ccc2c(c1)C=C(CN1CCN(C3CCCC3)C(CCO)C1)CO2 (centres unmarked),-68.2
22,CCc1ccc(CN2CCC(C(=O)Nc3cccc(-c4nnc(C)s4)c3)CC2)o1,-33.6

row,Structure (SMILES),"hERG current change (%, negative = inhibition) at 10uM [%]"
1,COc1ccc(CCNCc2ccsc2)cc1OC,1.86
2,CC(C)(C)NC(=O)C(c1cccs1)N(Cc1ccco1)C(=O)c1csnn1 (centres unmarked),-1.46
3,CCOC(=O)C1=C(C)N(CCO)C(=O)NC1c1cccc(O)c1 (centres unmarked),18.8
4,CCOc1ccc(OCCC(=O)NNC(=O)c2nn(C)c(=O)c3ccccc23)cc1,-13.1
5,CCn1cc(CN2CCC(n3nccc3NC(=O)CCCc3ccccc3)CC2)cn1,-27.3
6,COc1ccc(CCNC(=O)NC2CCCCC2)cc1,0.125
7,CC1CCCC(C)N1NC(=O)c1cccc(S(=O)(=O)N2CCc3ccccc32)c1 (centres unmarked),-2.22
8,Cc1ccc(OCCC(=O)NNC(=O)c2nn(C)c(=O)c3ccccc23)cc1,-33.1
9,CCCC1=[N+](CC(C)=O)CCn2c(C)ccc21.[Br-],20.1
10,CCCSc1nc(-n2ncc(C#N)c2N)c2c3c(sc2n1)CCC(C)C3 (centres unmarked),5.45
11,Cc1ccc(CNC(=O)C2CCCN(Cc3cnn(-c4ccccc4)c3-n3cccc3)C2)cc1 (centres unmarked),-65.3
12,COc1ccc(CCC(=O)N(C)CC(=O)Nc2ccc(Cl)c(C(F)(F)F)c2)cc1,22.2
13,COc1cc(CO)cc(-c2cc(CO)cc(OC)c2OC)c1OC,10.3
14,CC1CCN(CC(O)COc2ccc(OCC(O)CN3CCC(C)CC3)cc2)CC1 (centres unmarked),3.84
15,COc1ccccc1-c1nnc2n1N=C(c1ccc(O)c(O)c1)CS2,-0.453
16,COc1cc(C(=O)Nc2cccnc2)cc(OC)c1OC,16.3
17,CCN1C(=O)c2cccc3c(S(=O)(=O)N(C(=O)c4ccncc4)c4ccc(OC)cc4)ccc1c23,-7.51
18,Cc1cccc2sc(N(CCCN(C)C)C(=O)c3ccco3)nc12.Cl,-74.9
19,Cc1cc(N)n2nc(C)c(-c3ccccc3)c2n1,-21.9
20,CC(=O)N1CCc2cc(S(=O)(=O)NC(C(=O)Nc3nc(C)cs3)C(C)C)ccc21 (centres unmarked),8.38
21,COc1ccccc1-c1cc(C(=O)NC2CCN(C)CC2)c2ccc(Cl)c(C)c2n1,-42
